Tests used:
Experiment in all cases: PBM binding z-score (relative to random genomic background probes); higher = stronger binding; sequences stand for … in GC…GCGATTGACAGCGTAGAATGAAGG
[1] = system: FXR:RXRa (NR concentration 270 nM, RXRa partner concentration 90 nM)
Outline: (§1)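 For binding z-scores, the reference was random background probes on custom Agilent 4×180K protein-binding microarrays. These arrays were incubated 1 h with ligand-free nuclear receptor dimers in PBS pH 7.4, 2% milk, 0.02% Triton X-100, 1 mM DTT, 0.2 mg/mL BSA and 0.4 mg/ml salmon testes DNA. Fluorescence was scanned after antibody detection of each partner (one per run) and regression-normalized.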

[2] = system: LXRa:RXRa (NR concentration 270 nM, RXRa partner concentration 90 nM)
Outline: as §1

[3] = system: LXRa homodimer (NR concentration 270 nM)
Outline: as §1

[4] = system: LXRb:RXRa (NR concentration 270 nM, RXRa partner concentration 90 nM)
Outline: as §1

[5] = system: LXRb homodimer (NR concentration 270 nM)
Outline: as §1

[6] = system: PPARa:RXRa (NR concentration 270 nM, RXRa partner concentration 90 nM)
Outline: as §1

[7] = system: PPARg:RXRa (NR concentration 180 nM, RXRa partner concentration 90 nM)
Outline: as §1

[8] = system: PPARg:RXRa 270nM:90nM, anti-RXR (NR concentration 270 nM, RXRa partner concentration 90 nM)
Outline: as §1

[9] = system: PPARg:RXRa 30nM:10nM, anti-RXR (NR concentration 30 nM, RXRa partner concentration 10 nM)
Outline: as §1

[10] = system: PPARg:RXRa 90nM:30nM, anti-RXR (NR concentration 90 nM, RXRa partner concentration 30 nM)
Outline: as §1

[11] = system: PPARg:RXRa DBDmut IVT, anti-RXR (DBD mutation: RXRa K156A/R161A, NR concentration 270 nM, RXRa partner concentration 90 nM)
Outline: as §1

[12] = system: PPARg:RXRa IVT, anti-PPARg (NR concentration 270 nM, RXRa partner concentration 90 nM)
Outline: as §1

[13] = system: PPARg DBDmut:RXRa IVT, anti-PPARg (DBD mutation: PPARg1 K132A/R137A, NR concentration 270 nM, RXRa partner concentration 90 nM)
Outline: as §1

[14] = system: PPARg DBDmut IVT, anti-PPARg (DBD mutation: PPARg1 K132A/R137A, NR concentration 270 nM)
Outline: as §1

[15] = system: PPARg homodimer (NR concentration 180 nM)
Outline: as §1

[16] = system: PXR:RXRa (NR concentration 270 nM, RXRa partner concentration 90 nM)
Outline: as §1

[17] = system: PXR homodimer (NR concentration 270 nM)
Outline: as §1

[18] = system: RARa:RXR (NR concentration 270 nM, RXRa partner concentration 90 nM)
Outline: as §1

[19] = system: RARa homodimer (NR concentration 270 nM)
Outline: as §1

[20] = system: RARb:RXRa (NR concentration 270 nM, RXRa partner concentration 90 nM)
Outline: as §1

Sequence | PBM binding z-score [1] | PBM binding z-score [2] | PBM binding z-score [3] | PBM binding z-score [4] | PBM binding z-score [5] | PBM binding z-score [6] | PBM binding z-score [7] | PBM binding z-score [8] | PBM binding z-score [9] | PBM binding z-score [10] | PBM binding z-score [11] | PBM binding z-score [12] | PBM binding z-score [13] | PBM binding z-score [14] | PBM binding z-score [15] | PBM binding z-score [16] | PBM binding z-score [17] | PBM binding z-score [18] | PBM binding z-score [19] | PBM binding z-score [20]
AATACAGGGTCCTCGTAGGCCAGAGTACGCACAG | -0.0498 | -0.32 | -0.268 | -0.362 | -0.321 | 0.0293 | 0.721 | -0.0515 | -0.317 | -0.0938 | -0.234 | 0.716 | -0.242 | 0.0325 | -0.0615 | -0.282 | -0.0675 | -0.118 | -0.348 | 0.268
CCTACTGGGCCAAGGTCATTGAGCAGTCAAAGCA | 3.17 | 3.17 | 0.657 | 2.72 | -0.573 | 4.19 | 4.27 | 4.54 | 1.77 | 3.8 | 3.78 | 4.64 | 0.0966 | 0.249 | 1.29 | 3.5 | 1.2 | 3.64 | -0.199 | 3.21
CGTCCAAGGTCAATGCTAGGTCACTGAAAGCATT | 6.84 | 5.66 | 3.98 | 4.6 | 0.791 | 5.16 | 4.37 | 5.11 | 1.68 | 3.62 | 3.52 | 4.42 | 0.503 | 0.266 | 8.59 | 5.45 | 2.08 | – | 2.19 | 5.33
CCTTACGGGTCACGGGGTTATAGCACGACGAGCG | 7.63 | 5.25 | 0.321 | 4.81 | 0.272 | 6.37 | 8.37 | 7.11 | 3.95 | 6.75 | 3.39 | 5.93 | 4.69 | 3.61 | 8.52 | 5.66 | 0.491 | – | 2.14 | 4.72
ATATGGAGGTTAAGGGTCATTCAGGTTGGTTCGC | 6.25 | 5.67 | 3.97 | 5.2 | 1.77 | 6 | 9.22 | 8.75 | 7.43 | 10.3 | 3.59 | 5.42 | 3.41 | 2.22 | 4.57 | 6.14 | 3.95 | – | 3.41 | 3.97
CCTACTGGGCCAAAGGTCAGTGATTCCAATGCTC | 2.78 | 2.95 | 1.1 | 3.34 | -0.252 | 6.01 | 11.7 | 10.2 | 9.62 | 12.5 | 4.94 | 6.5 | 0.904 | -0.864 | 4.06 | 3.49 | 0.00567 | – | 1.82 | 4.1
CCTTACGGGTCAAGGTAATAGCACGGGTGGTACG | 5.58 | 3.16 | -0.011 | 2.58 | -0.283 | 4.8 | 4.75 | 4.34 | 1.46 | 3.28 | 1.83 | 3.41 | 0.176 | -0.496 | 1.93 | 2.54 | 0.213 | – | 0.734 | 4.1
TTACAAAGGTGAAAGGTCGTTGATGCACGCCTTG | 5.91 | 4.66 | 0.507 | 4.08 | -0.0513 | 6.21 | 9.23 | 8.27 | 8.34 | 8.62 | 3.36 | 5.57 | 1.51 | 1.12 | 2.94 | 5.11 | 0.77 | – | 0.833 | 4.25
TCTCGGAGGACACGAAAGGTCAGAACTCGACATC | 2.77 | 3.63 | 3.3 | 3.19 | 0.189 | 3.29 | 1.1 | 2.1 | 2.51 | 2.07 | 1.63 | 1.22 | -0.541 | -0.269 | 3.91 | 4.08 | 0.978 | – | 2 | 3.83
CCTACAGGGCCAAAGGTCATTGATTCCAATGCTC | 5.3 | 5.24 | 4.04 | 4.71 | 0.781 | 5.51 | 8.97 | 8.45 | 8.14 | 9.99 | 0.88 | 4.29 | 0.0481 | -0.141 | 5.51 | 5.66 | 2.27 | – | 2.39 | 4.63
AGTCAAAGTTCATCTTGGTAACGTAAGATATGCT | 6.87 | 5.48 | 5.97 | 4 | 2.25 | 4.58 | 6.07 | 6 | 3.31 | 5.53 | 0.418 | 2.63 | 0.383 | 1.1 | 2.64 | 4.92 | 6.26 | – | 1.55 | 4.95
CGGCCAAGGTCAAAGGTCAGTGAAGAGATGACGG | 8.62 | 7.07 | 2.81 | 6.59 | 1.33 | 7.11 | 10.8 | 8.98 | 8.13 | 9.65 | 3.94 | 5.66 | 0.246 | -0.114 | 7.63 | 7.3 | 1.98 | – | 4.91 | 6.06
CAAACTAGGTCAAAGGTCAAAGTTGAGCCAACCA | 8.49 | 7.15 | 5.63 | 7.42 | 3.19 | 7.85 | 14 | 11.5 | 12.5 | 13.5 | 8.56 | 9.49 | 2.5 | 3.77 | 3.75 | 7.31 | 1.83 | – | 2.12 | 5.96
GATACAGGGTCAACTAGAGGCCAGAGTATGGAAA | 7.52 | 5.21 | 0.703 | 4.77 | 0.877 | 6.2 | 6.7 | 5.69 | 2.72 | 4.61 | 2.63 | 3.97 | 1.7 | 0.682 | 3.88 | 4.77 | 0.995 | 6.02 | 0.807 | 4.8
TTACAAAGGTGAGCTGAGGTCGTTGATCCAACTC | 2.66 | 3.19 | -0.299 | 1.68 | -0.674 | 2.86 | 1.57 | 2.39 | 0.713 | 1.38 | 1.9 | 2.58 | 0.303 | -0.224 | 1.41 | 6.04 | 0.268 | – | -0.325 | 3.23

From the supplement of paper PMC6555819
